Structures are written as SMILES. Where “and” joins values, the source holds several entries; their conditions need not be identical. Equal entries are not always repeated. Inconclusive results are not listed. Calls of active or inactive are those of the source. The call rests on the fitted dose curve; in most records, active means well fitted activation curve with a large enough effect; inconclusive means small, poorly fitted or top-dose-only effect; inactive means no such curve, though single readings can be large or run the other way.
Potency means the concentration at half of the fitted maximal effect.

Sequence of Cellular tumor antigen p53 (Homo sapiens) (P04637 whole entry, looked up): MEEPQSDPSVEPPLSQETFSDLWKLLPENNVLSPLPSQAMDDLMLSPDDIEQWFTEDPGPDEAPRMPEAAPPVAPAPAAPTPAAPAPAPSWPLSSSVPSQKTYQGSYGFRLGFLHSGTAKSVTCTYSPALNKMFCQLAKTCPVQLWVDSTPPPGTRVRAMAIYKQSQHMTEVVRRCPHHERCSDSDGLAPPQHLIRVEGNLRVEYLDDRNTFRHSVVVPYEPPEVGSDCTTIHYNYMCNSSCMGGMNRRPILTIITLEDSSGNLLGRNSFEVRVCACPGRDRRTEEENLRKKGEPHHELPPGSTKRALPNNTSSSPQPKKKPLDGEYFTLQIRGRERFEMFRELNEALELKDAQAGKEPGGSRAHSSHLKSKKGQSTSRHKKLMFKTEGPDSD

In this assay the target is Cellular tumor antigen p53 (Homo sapiens) (UniProt P04637). Briefly: Primary qHTS for small molecule compounds that upregulate eGFP-tagged delta133p53alpha (in N-terminal) cells. (AID 2060322). Further: nearly all actives have a fitted effect of over 75% in size.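 On activation: series mostly up to about 56 µM; 0% = DMSO vehicle and 100% = reference activator.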 As to conditions: NCI-H358 eGFP-delta133p53alpha fluorescence, 24 h; activation: stronger effect = higher value. The essentials:
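NCI-H358 cells pre-induced 24 h with 10 ng/ml doxycycline to express N-terminal eGFP-delta133p53alpha, then dosed 24 h at 37C without doxycycline; fixed, Hoechst-stained, GFP intensity by laser scanning cytometry, normalized to DMSO (0%) and 57.5 uM 5-azacytidine (100%).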
With `CCOC(=O)Nc1cc(-c2ccc(C)c(NS(C)(=O)=O)c2)nn2c(C)nnc12`, the activation was 22.9% (inactive). Take `CSc1ccc(C(=O)N[C@@H]2CCCC[C@@H]2NC(=O)CNC(=O)c2cc(C(F)(F)F)ccc2NC(=O)NC(C)C)cc1`: the activation is -22% (inactive). As for `CC(C)c1ccc(NC(=O)Cn2cnc3c2c(=O)n(C)c(=O)n3C)cc1`, the activation was -14.8% (inactive). Still for that read-out and setting: then `CC(c1ncncc1F)C(O)(Cn1cncn1)c1ccc(F)cc1F` (stereo not drawn), with 0.477% (inactive).

As for `CC(=O)SCC(=O)c1ccc(NS(=O)(=O)c2ccc(OCCCN(C)C)cc2)nc1`, the activation was 10% (inactive). In the case of `CC(C)(F)C[C@@H](N[C@@H](c1ccc(-c2ccc(S(C)(=O)=O)cc2)cc1)C(F)(F)F)C(=O)NC1(C#N)CC1`, the activation is -8.11% (inactive). On the same count and under the same terms, next, `O=C(O)c1ccccc1NC(=O)N1CCC(c2ccccc2C(F)(F)F)CC1`: -3.34% (inactive).

Turning to `CCCCOc1ccc(-c2cncc(C(=O)NCc3cccnc3N3CCOCC3)c2)cc1Cl`, the activation was 7.64% (inactive).

With `CCCCS(=O)(=O)NC(Cc1ccc(OCCCCC2CCNCC2)cc1)C(=O)O` (stereo not drawn), the activation was 12.9% (inactive). For the compound `O=C(NCCCn1ccnc1)c1cc(-c2ccco2)on1`, the activation was -9.07% (inactive).

Consider `CN1CCN(Cc2ccc(NC(=O)Cc3ccc(Oc4cc(NC(=O)C5CC5)ncn4)cc3)cc2C(F)(F)F)CC1`, for which the Potency is 6.75 µM (active). Regarding `c1ccc(CN(CC2=NCCN2)c2ccccc2)cc1`, the activation is 0.837% (inactive) and -3.82% (inactive). Still for that read-out and setting: then `COc1cc(C(=O)NCC2(N(C)C)CCCC2)cc(OC)c1OCc1ccccc1`, with -8.11% (inactive).
